Screens (PubChem)
HSF1 activator = increases HSF-1 driven luciferase reporter signal; NIH3T3-HGL HSF-1 luciferase reporter, MG132, 8 h; 100% = twice DMSO control signal; hit rate 1.7% among 300,000; activation, % at 9 µM;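 active = mean replicate activation of at least 50% with a set share of replicates each reaching 50%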;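 note: 0% = median of the neutral control wells and 100% = twice that signal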
NR0B1 inh = inhibits human nuclear receptor DAX1; HEK293 Gal4-DAX1 luciferase reporter, luminescence; AID 504766; hit rate 0.99% among 340,000; P51843; inhibition, % at 6.75 µM;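 active = inhibition above the mean over all tested compounds plus 3 SD, cut at about 4.2% in these data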;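 note: 0% = DAX1-transfected cells with DMSO and 100% = empty-vector control cells with DMSO; inhibition shows as a rise in luminescence from relieved DAX1 repression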
Target sequence (P51843 207-470 limits assumed): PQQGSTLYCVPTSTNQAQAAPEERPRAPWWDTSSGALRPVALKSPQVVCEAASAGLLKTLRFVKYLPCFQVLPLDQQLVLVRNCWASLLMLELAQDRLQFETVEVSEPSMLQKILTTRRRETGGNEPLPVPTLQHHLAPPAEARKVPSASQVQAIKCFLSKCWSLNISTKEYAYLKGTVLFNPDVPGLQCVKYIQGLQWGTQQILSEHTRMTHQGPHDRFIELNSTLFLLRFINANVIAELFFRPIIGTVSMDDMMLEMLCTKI
AHR act = activates the human aryl hydrocarbon receptor | activation, % at 5 µM | AHR-responsive luciferase reporter cells, luminescence | P35869 | hit rate 2.5% among 320,000; in the data active = activation above about 47%;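 note: 0% = vehicle wells and 100% = reference agonist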
GAA850 FXN act = activators of GAA850 frataxin (FXN) promoter. HEK293 lucGAA850 FXN promoter luciferase reporter, 24 h; percent of 10 µM SAHA response. activation, % at 6 µM. hit rate 0.56% among 360,000;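 active = activation above the average of all compounds screened plus 3 SD, cutoff fixed separately per campaign, cut at about 7.5% in these data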;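 note: 0% = DMSO wells and 100% = 10 µM SAHA wells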
HSF1 inh = HSF1 inhibition | NIH3T3-HGL HSE-luciferase, MG132-induced, luminescence 8 h; stronger effect = lower value | activity change, negative = inhibition, % at 7.5 µM (by protocol) | hit rate 0.77% among 300,000;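 active = more than half of replicate wells show activity change below -50%, luminescence cut by over half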;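 note: luciferase reports HSF-1 transcriptional activity via heat shock element; 0% = median of DMSO wells and -100% = zero luminescence signal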
Numbers without * were called inactive; x = not tested or not shown. An excerpt weighted towards active compounds, which were near 5.4% of everything screened.

SMILES	HSF1 activator	NR0B1 inh	AHR act	GAA850 FXN act	HSF1 inh
Cc1nc(N)sc1C(=O)N/N=C/c1ccccc1[N+](=O)[O-]	34	x	58*	6	31
O=C(/C=C/c1cccc([N+](=O)[O-])c1)c1ccc([N+](=O)[O-])o1	54*	0	-2	-14	32
Cc1ccc(OCCNCC(O)COc2ccccc2)cc1 (centres undefined)	2	1	66*	0	3
Cc1ccsc1C1NC(=O)c2c(sc3c2CCCC3)N1 (centres undefined)	36	2	114*	3	20
CC(C)(C)NC(=O)c1nn(Cc2ccccc2)c(=O)c2ccccc12	6	0	1	2	1
Cc1nnc(SCc2nc3ccccc3s2)n1-c1ccccc1	12	3	24	7	7
O=C1Nc2ccccc2O/C1=C\c1ccccc1	22	0	61*	3	3
O=C(/C=C/Nc1ccc(S(=O)(=O)Nc2ncccn2)cc1)c1ccc(Cl)c(Cl)c1	4	4	7	1	3
CCCCN1c2cc(C)c(O)cc2C(C(=O)OCC)C1C (centres undefined)	39	x	48*	x	44
CC(C)Oc1cccc(C(=O)NC(=S)Nc2ccccc2)c1	-67	3	5	2	-61*
CC(=O)N(C(C)=O)c1ncn(C)c1S(=O)(=O)Nc1ccccc1	x	2	x	1	x
NS(=O)(=O)Cc1noc2ccccc12	-6	0	-3	3	-2
COc1ccc(NC(=O)CCCC(=O)OCC(=O)c2cccc(OC)c2)cc1	3	1	0	0	-12
COc1cc(C(=O)Nc2cc(C)ccn2)cc(OC)c1OC	13	0	56*	-3	5
COc1ccc([C@@H]2C[C@H]3CN(c4ccccc4)C(=O)[C@]34CCCN24)c(OC)c1OC	0	-2	2	1	-4
Cc1cccc(NC(=S)N/N=C2\CC(C)(C)Oc3ccc(O)cc32)c1	7	-2	45	-1	5
Cc1csc2ncc(C(=O)NCc3ccc4c(c3)OCO4)c(=O)n12	4	x	78*	x	-2
CC(C)CCNC(=O)C1CCC(CNS(=O)(=O)c2ccc(Cl)cc2)CC1 (centres undefined)	1	2	x	1	-12
O=C1CCC(C(=O)OCC(=O)N2N=C3/C(=C\c4ccccc4)CCCC3C2c2ccccc2)N1 (centres undefined)	x	-1	x	0	x
O=[N+]([O-])c1ccc(NN=Cc2cccc3ccccc23)nc1	x	2	x	3	x
COc1cc(OC)c2c(c1)O/C(=C\c1ccccc1)C2=O	39	x	15	5	23
CCOC(=O)c1c(C)n(C)c2ccc(OC)c(NC(=O)CN3CCSCC3)c12	-93	-2	7	-1	-91*
CCN1C(=O)N[C@@H](c2ccco2)C(C(=O)OC)=C1C	-9	0	0	2	0
Cc1cccc(-c2nc(Nc3ccc(N4CCOCC4)cc3)c3ccccc3n2)c1	18	-2	56*	0	4
COc1ccc(-c2cc3ncc(C(C)=O)c(C)n3n2)cc1	-7	4.4*	2	5	2
SMILES	HSF1 activator	NR0B1 inh	AHR act	GAA850 FXN act	HSF1 inh
Cc1ccc(SCC(=O)OCC(=O)NC(C)c2ccc(F)cc2)cc1 (centres undefined)	x	0	7	1	x
CCOc1cc(/C=C\[N+](=O)[O-])ccc1OCC(=O)Nc1ccccc1C	-63	-2	3	7	-62*
CCOc1ccc(NC(=O)COC(=O)C2(C)CC2(Cl)Cl)c([N+](=O)[O-])c1 (centres undefined)	-62	-1	0	5	-53*
CC[n+]1c(/C=C2\C=C(C)CC(C)(C)C2)sc2ccccc21	85*	0	12	2	67
CCC(C(=O)Nc1cc(Cl)ccc1OC)c1ccccc1 (centres undefined)	32	0	4	2	5
COC(=O)N/N=C/c1cc(Cl)cc(Cl)c1OCc1ccccc1	-2	0	62*	0	-12
O=C(Nn1c(-c2ccccc2)nc2ccccc2c1=O)c1cccs1	-2	-1	51*	-2	2
CCOc1ccc(-n2ccnc(SCC(=O)Nc3cccc(OC)c3)c2=O)cc1	-2	-2	1	2	2
O=C(O)CCCCCNC(=O)CCn1nnc2ccccc2c1=O	3	5.9*	1	-2	-6
O=C(CN1C(=O)C2CCCCC2C1=O)OCn1nnc2ccccc2c1=O (centres undefined)	0	6.4*	-4	2	-4
